# Assay results as given in PubChem BioAssay AID574 (The Scripps Research Institute Molecular Screening Center, 2007).
# Among all 65,000 compounds or so, about 450 (0.69%) were called active.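 Rule for the calls: active = activation above a set limit, the screen-wide mean activation plus 3 SD (cut at about 8.5% in these data); inactive = the rest.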 Shown is part of a subset that was picked to be rich in actives.
# Molecular target: 5-hydroxytryptamine receptor 1E (Homo sapiens) (UniProt P28566)
# Experiment: activation of human serotonin 5HT1E receptor – cell-based, HTS, primary screen (AID 574);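 note: 100% = positive control agonist at 1 µM giving full maximal response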
# Conditions: CHO 5-HT1E Ga15 NFAT-bla reporter, FRET; at 6 µM; hits give high values
# 5-hydroxytryptamine receptor 1E (Homo sapiens), sequence (P28566 whole entry, looked up): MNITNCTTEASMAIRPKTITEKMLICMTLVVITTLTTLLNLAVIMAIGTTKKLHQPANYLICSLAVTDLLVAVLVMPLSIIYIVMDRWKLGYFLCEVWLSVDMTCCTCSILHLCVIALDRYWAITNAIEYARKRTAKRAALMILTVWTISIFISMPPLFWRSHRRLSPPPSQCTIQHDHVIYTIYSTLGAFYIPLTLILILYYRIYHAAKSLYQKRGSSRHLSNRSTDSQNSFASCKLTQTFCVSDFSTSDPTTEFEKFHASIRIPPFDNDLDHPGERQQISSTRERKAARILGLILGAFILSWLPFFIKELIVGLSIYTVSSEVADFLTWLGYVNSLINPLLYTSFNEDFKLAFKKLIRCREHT
row,Structure (SMILES),activation
1,O=C1NC(=O)C(C/C=C/c2ccccc2)C(=O)N1,0.1% (inactive)
2,CC(C)c1ccc(OCC(=O)N2CCN(C)CC2)c(Br)c1,-1.2% (inactive)
3,CCOP(=S)(OCC)SCOC(=O)NCC(=O)OC,-0.2% (inactive)
4,c1ccc2sc(C3CCCNC3)nc2c1 (stereo not given),98.8% (active)
5,Cc1ccc(P(=S)(c2ccc(C)o2)N2CCOCC2)o1,-1.7% (inactive)
6,Fc1cccc(F)c1CN1CCN(Cc2c(F)cccc2F)CC1,1.1% (inactive)
7,COc1ccccc1CN1CCN(C(=O)Cc2ccccc2)CC1,-0.5% (inactive)
8,CC(=NC1CCN(Cc2ccccc2)CC1)c1c(O)n(C)c(=O)n(C)c1=O,0% (inactive)
9,COc1ccc(CN2CCN(c3ccccc3F)CC2)c(OC)c1,54.1% (active)
10,CC[N+]1(C)CCCC(OC(=O)C(O)(c2ccccc2)c2ccccc2)C1 (stereo not given),-0.1% (inactive)
